Assay outcomes from PubChem.
ALDH1A1 block – qHTS Assay for Inhibitors of Aldehyde Dehydrogenase 1 (ALDH1A1). Aldehyde dehydrogenase 1A1 (Homo sapiens), P00352. Purified ALDH1A1, NADH fluorescence, propionaldehyde substrate. Potency, µM (doses to about 75.3 µM), for the others: at the top dose activity, negative = inhibition, hits mostly inhibitors. actives 7.3% (n = 220,000). AID 1030, 2008;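 further: potency means the concentration at half of the fitted maximal effect; plate controls were no enzyme wells and a reference inhibitor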
Target sequence (P00352 whole entry, looked up): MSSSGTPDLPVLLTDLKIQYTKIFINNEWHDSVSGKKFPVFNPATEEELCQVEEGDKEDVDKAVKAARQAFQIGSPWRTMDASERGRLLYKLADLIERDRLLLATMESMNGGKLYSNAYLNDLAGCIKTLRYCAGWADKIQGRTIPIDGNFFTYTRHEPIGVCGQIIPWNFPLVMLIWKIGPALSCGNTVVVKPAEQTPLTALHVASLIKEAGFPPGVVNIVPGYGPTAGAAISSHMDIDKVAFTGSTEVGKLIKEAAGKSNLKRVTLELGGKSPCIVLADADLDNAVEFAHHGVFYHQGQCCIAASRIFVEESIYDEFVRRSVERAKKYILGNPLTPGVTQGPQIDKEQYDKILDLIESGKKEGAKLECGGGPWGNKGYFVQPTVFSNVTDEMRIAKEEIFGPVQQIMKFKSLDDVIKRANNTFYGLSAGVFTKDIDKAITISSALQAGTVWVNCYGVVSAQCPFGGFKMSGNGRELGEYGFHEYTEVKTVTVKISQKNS
IMPase cell inh – qHTS Assay for Identifying the Cell-Membrane Permeable IMPase Inhibitors | 120,000 tested, under 10 active | AID 901, 2007 | CHO-M1 cells, IP1 accumulation, HTRF TR-FRET ratio | Inositol monophosphatase 1 (Rattus norvegicus), P97697 | inhibition (IP1 accumulation), % at 46.1 µM; active means well fitted curve in the direction sought with a large enough effect in the signal ratio, not every such curve was filed as active; inconclusive means small, poorly fitted or top-dose-only effect, or a change in a side signal; inactive means no such curve, though single readings can be large or run the other way; the % refers to the signal ratio;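 further: cells stimulated with carbachol in lithium chloride buffer; plate controls were DMSO basal wells for no effect and reference inhibitor wells for full effect; higher means more IMPase inhibition seen as more IP1 and lower FRET ratio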
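Elevated IP1 in lysates lowers TR-FRET signal (665/620 ratio and 620 channel reported). Cells were CHO-M1, given carbachol (50 uM as added) plus 50mM LiCl, pH 7.4, 30 min, 37C; compounds titrated up to 46 uM; AC50 by Hill equation.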
HPGD block – qHTS Assay for Inhibitors of HPGD (15-Hydroxyprostaglandin Dehydrogenase). Potency, µM, inactives show at the highest dose activity change, negative = inhibition, actives largely listed as inhibitors. purified HPGD, NADH fluorescence kinetic, PGE2 substrate. actives 4.3% (n = 150,000). 15-hydroxyprostaglandin dehydrogenase [NAD(+)] (Homo sapiens), P15428; further: potency means the concentration at half of the fitted maximal effect
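NADH formation kinetics: reaction with 30 uM PGE2 and 1 mM NAD+ (final), 20 nM enzyme, Tris-HCl pH 8 with Tween 20, after 15 min compound preincubation at room temperature. Fluorescence change, last versus first of five reads.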
* marks the source's active call; other numbers are inactive results; ? = inconclusive; . = no result given; [ ] = dose if it differs, or a comment. Rows were chosen to be rich in hits. Some 9% of all compounds tested hit in one or more screens of this group. Unless noted, the call rests on the fitted dose curve; in most records, active means well fitted inhibition curve with a large enough effect (not every such curve was filed as active); inconclusive means small, poorly fitted or top-dose-only effect, or another doubt; inactive means no such curve, though single readings can be large or run the other way. Unless noted, on the % scale 0 is the no-effect control and ±100 the full control effect.

SMILES	ALDH1A1 block	IMPase cell inh	HPGD block
Cc1nc([N+](=O)[O-])c(C(=O)O)n1C	3.6%	.	.
O=C(O)/C=C/C(=O)NNC(=O)c1cccc(Br)c1	20µM*	3.6	-2.3%
C/C=C1\C2C=C(C)C[C@@]1(N)c1ccc(=O)[nH]c1C2	6.9%	.	-5.2%
O=C(Nc1ccc(N2CCOCC2)c2nonc12)C1CCCC1	?	13.3	-18.8%
Cc1ccc(Cn2nnc3c(=O)n(CC(=O)N4CCCc5ccccc54)cnc32)cc1	2.5%	-7.4	-15.7%
CC1=Nn2c(nnc2-c2cc(-c3ccccc3)n[nH]2)SC1	-6.5%	-6.5	-8.1%
O=C(Nc1ccc(Cl)cn1)c1cc2ccccc2o1	-6.1%	13.9	-18.5%
CCOc1ccccc1NC(=O)N1CCC(n2nnc3cc(C)ccc32)CC1	-1.7%	-10.0	-3.9%
CCOc1cc(N2CCOCC2)c(OCC)cc1NC(C)C(=O)N1CCC(C)CC1 (stereo not given)	11.2µM*	4.1	.
CCCCCCOc1ccc(C(=O)O)cc1C#N	16.4%	.	20µM*
CCN1C(=O)C(CC(=O)Nc2ccc(F)cc2)N(CCc2ccc(OC)cc2)C1=S (stereo not given)	10µM*	.	.
NC(Cc1ccc(Oc2ccc(O)cc2)cc1)C(=O)O (stereo not given)	2.9%	.	2.5%
CC(C)(C)C(=O)Cn1ncc(N2CCCC2)c(Br)c1=O	-0.8%	1.5	-6.2%
O=C(CN1CCCCC1)N1CCN(C(=O)CN2CCCCC2)CC1	2.3%	-8.1	-3.6%
CCN1CCN(C(c2cc3cccc(C)c3[nH]c2=O)c2nnnn2Cc2ccccc2)CC1 (stereo not given)	?	7.2	-11.5%
CCOc1ccc(C2Nc3cccc4cccc(c34)N2)cc1OC	?	4.1	-27.5%
COCC(C)n1c(SCc2ccc(OC)c(F)c2)nc2ccccc2c1=O (stereo not given)	0.6%	.	.
CCCCc1nc2c(c3c1C[C@H](C)OC3)CN(C(=O)Nc1ccc(OC)cc1)CC2	1.4%[13.5 µM]	.	-2.8%
Cc1ccc(S(=O)(=O)c2nc(-c3ccccc3)oc2NCc2cccnc2)cc1	28.2µM*	-5.0	-18.7%
NC(=O)c1ccc(NC(=O)COC(=O)/C=C/c2cccs2)cc1	2.1%	.	.
O=C(Cn1cnc2c(cnn2-c2ccc(Cl)cc2)c1=O)NCCc1ccccc1	-2.1%	0.2	-10.8%
CCCCCCCCCCCCCC(=O)N[C@H](C)[C@@H](O)c1ccccc1	18.9%	.	-7.8%
Cc1ccc(Cl)cc1N1CCN(CCCNC(=O)c2nnc(Cc3cccc(Cl)c3)o2)CC1	.	19.2	.
CC1=NN(c2ccc(C)cc2)C(=O)/C1=C\c1ccc(Br)s1	1.5%	.	-19.4%
CN1C(c2ccc(F)cc2)=CS/C1=C(/C#N)c1nnc(N2CCOCC2)n1-c1ccccc1	0.794µM*	.	-2.6%
SMILES	ALDH1A1 block	IMPase cell inh	HPGD block
Cc1cc2ccccc2n1CCNC(=O)c1ccc(S(=O)(=O)N2CCOCC2)cc1	10µM*	-17.6	-3.1%
Cc1[nH]c2ccccc2c1C(C[N+](=O)[O-])c1cccs1 (stereo not given)	3.6%	.	.
COc1ccc(NC(=O)Nc2cccs2)cc1OC	22.4µM*	-3.8	-7.1%
Cc1ccsc1/C=N/NC(=O)CC(=O)NCC(C)C	6.1%	.	.
C=C(C)Cn1c(SCC(=O)Nc2cccc(C)c2)nc2sc3c(c2c1=O)CCCC3	.	5.8	.
COc1ccc2c(=O)c3c(=O)n(Cc4ccco4)c(-c4ccc(C)cc4)nc3oc2c1	?	10.9	-7.5%
CCOC(=O)c1sc(=S)n(-c2ccccc2)c1N(C(C)=O)C(C)=O	5.5%	.	.
CCN(CC)S(=O)(=O)c1ccc2nc(CCl)[nH]c2c1	20µM*	.	.
O=C(NC1CCCCC1)c1ccccc1NC(=S)NC(=O)C1CCC1	0.6%	.	-9.6%
O=C(Oc1nsnc1N1CCOCC1)N1CCOCC1	-3.4%	7.3	-12.3%
CC(=O)c1ccc(NC(=S)NNC(=O)NC2CCCCC2)cc1	1µM*	.	.
CC(C)(C)c1cnnn1-c1ccc(C(=O)CCl)cc1	0.708µM*	-8.2	14.1µM*
COCCCN=CC1=C(O)CC(C)(C)CC1=O	-0.3%	4.1	-6.3%
CCCn1c(SCC(=O)N2CCCc3ccccc32)nnc1-c1ccccn1	?	-1.0	-8.8%
CC1(C)CC(=O)C2=C(C1)NC(=O)CC2c1ccccc1F (stereo not given)	-3.4%	?	-11.2%
CC1CCCCN1CC(=O)Nc1ccc(Oc2ccccc2)cc1 (stereo not given)	-1.4%	17.2	?
N/C(Cc1ccc([N+](=O)[O-])cc1)=N\OC(=O)c1ccccc1Br	-7.6%	.	-13.8%
COc1cccc(-c2nnc3sc(-c4ccco4)nn23)c1	28.2µM*	4.2	?
O=C(COC(=O)c1ccc(S(=O)(=O)N2CCCC2)cc1)NCc1ccc(F)cc1	5.0%	-3.3	1.9%
O=C(Cn1cnc2c(nnn2Cc2ccc(Cl)cc2)c1=O)N1CCCc2ccccc21	22.4µM*	-9.1	-15.2%
COc1nc(NC23CC4CC(CC(C4)C2)C3)nc(OC)n1	25.1µM*	2.9	-9.8%
N[C@@H](CSc1nc2ccccn2c1[N+](=O)[O-])C(=O)O	10.9%[13.5 µM]	.	-9.0%
O=C(NC(=S)Nc1cccc(CO)c1)c1ccc(-c2ccccc2)cc1	12.6µM*	.	-10.7%
CC(C)[C@H](NC(=O)OC(C)(C)C)c1nnc(SCC(=O)Nc2ccc(Br)cc2)o1	?	9.3	-22.8%
COc1ccc(Cl)cc1NC(=O)CSC1=Nc2ccccc2C2=NC(CC(=O)NC3CCCCC3)C(=O)N12 (stereo not given)	.	4.4	.
SMILES	ALDH1A1 block	IMPase cell inh	HPGD block
Cc1ccc(C)c(N2N=C(C(=O)Nc3nccs3)CCC2=O)c1	5.2%	.	.
NNC(=O)c1ccc(Cn2cc(Br)cn2)cc1	5.62µM*	.	-6.0%
CC(C)Cn1c(N)c(C(=O)COC(=O)c2cnc(Cl)c(Cl)c2)c(=O)n(C)c1=O	0.447µM*	.	.
COCCN(CCOC)C(=O)c1ccc(Cc2nc3ccccc3[nH]2)cc1	-7.7%	.	-12.5%
Cc1nnsc1C(=O)N1CCCC(C(=O)c2ccc(C(F)(F)F)cc2)C1 (stereo not given)	9.6%	.	.
O=S(=O)(c1ccccc1)c1cnc(-c2cccnc2)nc1-c1ccc(Cl)c(Cl)c1	-1.8%	0.5	-3.9%
O=C(COc1ccccc1Cl)NCc1ccco1	-0.8%	5.5	-21.5%
CCc1cc2c3c(c1)C(C)CC(C)(C)N3C(=O)C2=O (stereo not given)	0.316µM*	.	-11.3%
c1ncc(-c2ccc3c(c2)OCO3)c(NCCc2cnc[nH]2)n1	?	.	-22.6%
O=S(=O)(CCSc1ccccn1)c1nc2ccccc2s1	0.224µM*	3.4	-27.2%
CN1CCCC2(CCN(C(=O)c3cccc(F)c3)CC2)C1	-4.0%	.	-2.0%
